Test results: PubChem BioAssay AID1259421 (Broad Institute, 2018)
Values joined by “and” are separate entries in the source; they are usually repeats but may differ in a detail not shown here. Equal entries are not always repeated. In all, about 6,400 compounds went through this assay and about 610 (9.5%) were called active. Cut-off read from the data, not from the text of the source: active = activity change below about -70%; inconclusive = no clear call, values can overlap the other calls; inactive = above that. Only a selection was taken, and actives are over-represented in it overall. Some structures have more than one record in an assay (separate samples or runs), and their calls can disagree.

assay: Toxoplasma gondii ME49Luc growth in HeLa cells, luciferase, no IFN-y, primary screen (AID 1259421); settings: T. gondii ME49Luc in HeLa, 72 h, stronger effect = lower value, concentration not given here

SMILES	activity change, negative = inhibition
CC(=O)c1c(O)c(C)c(O)c2c1OC1=CC(=O)C(C(C)=O)C(=O)[C@@]12C (stereo partly drawn)	16.8% (inactive)
C[C@@H]1C(=O)O[C@H]2[C@H](O)C34[C@H]5C[C@@H](C(C)(C)C)[C@]36[C@@H](OC(=O)[C@@H]6O)O[C@]4(C(=O)O5)[C@@]12O (stereo partly drawn)	5.38% (inactive)
CN(C)[C@@H]1CCc2[nH]c3ccc(NC(=O)c4ccc(F)cc4)cc3c2C1	0.289% (inactive) and 6.81% (inactive)
CCN(CC)CC(=O)Oc1ccc(NC(C)=O)cc1	7.5% (inactive)
C=CC(=O)Nc1ccc2ncnc(Nc3cccc(Br)c3)c2c1	-18.1% (inactive)
CN(C)Cc1ccc(-c2nc3cccc4c3n2CCNC4=O)cc1	4.67% (inactive)
CN(C)/N=N/c1nc[nH]c1C(N)=O	-84.8% (active) and -88.3% (active) and -94.9% (active)
Cn1cc(C(=O)OCC2CCN(CCNS(C)(=O)=O)CC2)c2ccccc21	1.88% (inactive) and 6.2% (inactive)
CN1C/C=C/CCOc2cccc(c2)-c2ccnc(n2)Nc2cccc(c2)C1	-90% (active)
COc1ccc(C(=O)/C=C/c2ccccc2)cc1	157% (inactive)
Cc1nnsc1C(=O)Nc1ccc(-n2nc(C(F)(F)F)cc2C(F)(F)F)cc1	-80% (active)
COc1cc(N)c(Cl)cc1C(=O)N[C@@H]1CCN(CCCOc2ccc(F)cc2)C[C@@H]1OC	6.27% (inactive)
C[C@]12C=CC(=O)C=C1CCC1C2[C@@H](O)C[C@@]2(C)C1CC[C@]2(O)C(=O)COC(=O)CCC(=O)O (stereo partly drawn)	-10.6% (inactive) and -6.45% (inactive)
C[C@@H](NC(=O)c1ncnc(N)c1Cl)c1ncc(C(=O)Nc2cc(C(F)(F)F)c(Cl)cn2)s1	10.6% (inactive)
Cc1ccccc1N=C(N)Nc1ccccc1C	5.45% (inactive) and 4.9% (inactive)
CCC(=O)c1ccc(OCC(O)CN2CCN(c3ccccc3)CC2)cc1 (stereo not drawn)	9.53% (inactive)
NC(=O)N/N=C/c1ccc([N+](=O)[O-])o1	-68.6% (inactive) and -50.1% (inactive)
CNC(=O)c1c(-c2ccc(F)cc2)oc2cc(N(CCO)S(C)(=O)=O)c(C3CC3)cc12	4.4% (inactive)
O=C(OCC(O)CO)c1ccccc1Nc1ccnc2cc(Cl)ccc12 (stereo not drawn)	5.66% (inactive)
O=C(O)CO.[NH2-].[NH2-].[Pt+2]	-0.913% (inactive)
CN1CCCC(CN2c3ccccc3Sc3ccccc32)C1 (stereo not drawn)	11.8% (inactive) and 21.2% (inactive)

SMILES	activity change, negative = inhibition
COc1cccc2c1C(=O)c1c(O)c3c(c(O)c1C2=O)C[C@@](O)(C(C)=O)C[C@@H]3OC1CC(N)C(O)C(C)O1 (stereo partly drawn)	-89.8% (active)
O=C(O)CCCN1C(=O)c2cccc3cccc(c23)C1=O	-5.26% (inactive)
COc1cccc(Nc2ncnn3ccc(CN4CC[C@@H](N)[C@H](O)C4)c23)c1	-86.2% (active)
O=C(O)c1cc(=O)c2ccccc2[nH]1	7.07% (inactive)
COc1cc2c(c(OC)c1OC)-c1c(cc3c(c1OC)OCO3)C[C@H](C)[C@@H](C)C2	13.7% (inactive)
CN1C(CC(=O)c2ccccc2)CCCC1CC(O)c1ccccc1 (stereo not drawn)	6.13% (inactive) and 6.36% (inactive)
CC[C@H](CO)Nc1nc(NCc2ccccc2)c2ncn(C(C)C)c2n1	-9.71% (inactive)
Cc1ccccc1C(=O)Nc1ccc(C(=O)N2CCCC(O)c3cc(Cl)ccc32)c(C)c1 (stereo not drawn)	7.82% (inactive)
CC[C@@]1(O)C(=O)OCc2c1cc1n(c2=O)Cc2cc3c([N+](=O)[O-])cccc3nc2-1	-85.8% (active)
C[C@H](CCC(=O)O)[C@H]1CCC2C3C(=O)CC4CC(=O)CC[C@]4(C)C3CC(=O)[C@@]21C (stereo partly drawn)	8.53% (inactive) and 10.4% (inactive)
CC1=CC(=O)CC(C)(C)[C@@]1(O)/C=C/C(C)=C\C(=O)O	0.0395% (inactive)
COCC1=C(C(=O)OC(C)OC(=O)OC(C)C)N2C(=O)[C@@H](NC(=O)/C(=N/OC)c3csc(N)n3)[C@H]2SC1 (stereo partly drawn)	-2.51% (inactive)
CC(=O)NCCc1c(Cc2ccccc2)[nH]c2ccccc12	-2.39% (inactive)
COc1ccc2c(c1)OCC(Cc1ccc(OC)c(O)c1)C2=O (stereo not drawn)	-61% (inactive)
C=CCn1c(=O)n([C@@H]2O[C@H](CO)[C@@H](O)[C@H]2O)c2nc(N)[nH]c(=O)c21	-1.47% (inactive)
COc1cc2c(cc1OC)Cc1cc(OC)c(OC)cc1Cc1cc(OC)c(OC)cc1C2	6.34% (inactive)
COc1cccc(C=NC=Nc2cccc(OC)c2)c1	10.3% (inactive)
OC[C@@H](O)[C@@H](O[C@@H]1O[C@H](CO)[C@H](O)[C@H](O)[C@H]1O)[C@H](O)[C@@H](O)CO	24% (inactive)
CC(=O)OCC(=O)[C@@]12OC3(CCCC3)O[C@@H]1CC1C3CCC4=CC(=O)C=C[C@]4(C)[C@@]3(F)[C@@H](O)C[C@@]12C (stereo partly drawn)	-7.19% (inactive) and -8.15% (inactive)
C[C@H](NC(=O)/C(C#N)=C/c1ccc(O)c(O)c1)c1ccccc1	13.8% (inactive) and 32.8% (inactive)
O=C(O)c1ccccc1O	10.4% (inactive) and 3.39% (inactive)

SMILES	activity change, negative = inhibition
Nc1cc(Nc2ccc(S(N)(=O)=O)cc2)ncn1	14.5% (inactive)
COCc1c(C(C)C)nc(C(C)C)c(/C=C/[C@@H](O)C[C@@H](O)CC(=O)O)c1-c1ccc(F)cc1	-88.4% (active)
CCC(CC)(CC(=O)Nc1cccc(/C=C/c2nc(C3CCC3)cs2)c1)C(=O)O	41.5% (inactive)
CN[C@@H]1C[C@H]2O[C@@](C)([C@@H]1OC)n1c3ccccc3c3c4c(c5c6ccccc6n2c5c31)C(=O)N[C@H]4O	-88.9% (active)
CC(=O)c1cc2ccccc2oc1=O	-2.07% (inactive)
O=C(NNc1nc2cc(F)ccc2n2cccc12)c1cnccn1	-77.3% (active)
COc1ccc(-c2oc3cc(OC)c(OC)c(OC)c3c(=O)c2OC)cc1	-3.53% (inactive)
CC(C)CN(C[C@@H](O)[C@H](Cc1ccccc1)NC(=O)O[C@H]1CCOC1)S(=O)(=O)c1ccc(N)cc1	0.811% (inactive)
COC1CCC(N(C(=O)C2CCC(C)CC2)c2cc(C3=CCCCC3)sc2C(=O)O)CC1 (stereo not drawn)	5.25% (inactive)
CO[C@@]12[C@H](COC(N)=O)C3=C(C(=O)C(C)=C(N)C3=O)N1C[C@@H]1N[C@@H]12	-10.9% (inactive)
O=C(/C=C\n1cnc(-c2cc(C(F)(F)F)cc(C(F)(F)F)c2)n1)N1CC(F)(F)C1	-81.3% (active)
c1ncc(CC2CCNCC2)[nH]1	9.05% (inactive) and 12.6% (inactive)
O=[Si]=O	10.7% (inactive)
O=C(O)/C=C1\CCCc2ccccc2C1O (stereo not drawn)	14% (inactive) and 4.55% (inactive)
COC(F)(F)C(Cl)Cl	19.6% (inactive)
COc1ccc2cc(-c3cc(-c4cc(Cl)cc(Cl)c4)nn3[C@@H](C)c3ccc(C(=O)NCCC(=O)O)cc3)ccc2c1	-64.1% (inactive)
CC(C)(C)/[N+]([O-])=C/c1ccc(S(=O)(=O)O)cc1S(=O)(=O)O	8.6% (inactive)
C=CCN1CC(C(=O)N(CCCN(C)C)C(=O)NCC)CC2c3cccc4[nH]cc(c34)CC21 (stereo not drawn)	5.12% (inactive)
CC[C@H](CO)Nc1nc(NCc2ccc(-c3ccccn3)cc2)c2ncn(C(C)C)c2n1	-75.6% (active)
C=C1CCC2C(CC2(C)C)C(=O)CCC1O (stereo not drawn)	4.7% (inactive)
CO[C@H]1/C=C\C=C(/C)C(=O)NC2=CC(=O)C(NCCN(C)C)=C(C[C@@H](C)C[C@H](OC)[C@H](O)[C@@H](C)/C=C(\C)[C@@H]1OC(N)=O)C2=O	-69.9% (inactive) and -80.4% (active)
